Test results published in PubChem BioAssay AID1159580 (chemical genetic matrix, 2015).
Where “and” joins values, the source holds several entries; their conditions need not be identical. Equal values may be shown once. About 2,000 (36%) of roughly 5,500 compounds were called active. Not shown: some 18% with an inconclusive outcome. Cut-off read from the data, not from the text of the source: active = normalized growth mostly below about 0.91 (no sharp cut-off); inconclusive = no clear call, values can overlap the other calls; inactive = mostly above about 0.92. The list shows a part of the results.

Test: chemical genetic growth profiling, strain panel (AID 1159580);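 note: tested at 20 µM; growth read once vehicle control cultures reached saturation at 30 °C; 1 = growth at the plate median or of vehicle wells; lower values mean less growth of the strain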
Details: S. cerevisiae deletion strains, growth OD

Measured: normalized growth

CCC1(C)CC(=O)NC1=O (stereo not given)
inactive: locus YAL013W, strain DEP1, active compounds read low 1.01 and 1.05 | locus YAL021C, strain ccr4, active compounds read low 0.987 | locus YAL026C, strain drs2, active compounds read low 0.986 | locus YAL030W, strain snc1, active compounds read low 0.954 | locus YAL040C, strain CLN3, active compounds read low 0.994 | locus YBL061C, strain skt5, active compounds read low 0.993 | locus YBR009C, strain hhf1, active compounds read low 0.97 | locus YBR021W, strain FUR4, active compounds read low 1.01 | locus YBR023C, strain chs3, active compounds read low 0.958 | locus YBR171W, strain sec66, active compounds read low 0.983 | locus YBR229C, strain ROT2, active compounds read low 1.01 | locus YBR231C, strain swc5, active compounds read low 0.991 | locus YBR279W, strain paf1, active compounds read low 0.973 | locus YCL011C, strain gbp2, active compounds read low 0.992 | locus YCL016C, strain dcc1, active compounds read low 0.986 | locus YCL029C, strain bik1, active compounds read low 1.02 | locus YCL061C, strain MRC1 (second series), active compounds read low 1.01 | locus YCL069W, strain vba3, active compounds read low 0.977 | locus YCR088W, strain abp1, active compounds read low 0.974 | locus YDL005C, strain med2, active compounds read low 0.974 | locus YDL035C, strain GPR1, active compounds read low 0.999 | locus YDL040C, strain nat1, active compounds read low 0.995 | locus YDL074C, strain BRE1, active compounds read low 0.977 | locus YDL101C, strain DUN1, active compounds read low 1.01 | locus YDL134C, strain PPH21, active compounds read low 1.02 | locus YDL185W, strain tfp1, active compounds read low 1.02 | locus YDL192W, strain arf1, active compounds read low 1.02 | locus YDR001C, strain nth1, active compounds read low 0.964 | locus YDR069C, strain doa4, active compounds read low 0.991 | locus YDR101C, strain arx1, active compounds read low 1.04 | locus YDR137W, strain rgp1, active compounds read low 0.979 | locus YDR150W, strain NUM1, active compounds read low 1.01 | locus YDR159W, strain sac3, active compounds read low 0.986 | locus YDR162C, strain NBP2, active compounds read low 1.02 | locus YDR195W, strain ref2 0.953 | locus YDR297W, strain sur2, active compounds read low 0.981 | locus YDR318W, strain mcm21, active compounds read low 1.01 | locus YDR334W, strain swr1, active compounds read low 0.952 | locus YDR335W, strain msn5, active compounds read low 0.969 | locus YDR363W, strain ESC2, active compounds read low 1.02 | locus YDR388W, active compounds read low 1.02 | locus YDR392W, strain spt3, active compounds read low 0.962 | locus YDR502C, strain sam2, active compounds read low 1.01 | locus YEL003W, strain gim4, active compounds read low 0.978 | locus YEL037C, strain rad23, active compounds read low 0.975 | locus YEL061C, strain CIN8 (second series), active compounds read low 0.982 | locus YEL061C, strain CIN8, active compounds read low 1.01 | locus YER002W, strain NOP16, active compounds read low 1.01 | locus YER015W, strain faa2, active compounds read low 0.96 | locus YER016W, strain bim1, active compounds read low 0.981 | locus YER110C, active compounds read low 1.02 | locus YER111C, strain swi4, active compounds read low 0.983 | locus YER155C, strain BEM2 (second series), active compounds read low 0.973 | locus YER155C, strain BEM2, active compounds read low 0.999 | locus YER167W, strain BCK2, active compounds read low 1.01 | locus YFR010W, strain ubp6, active compounds read low 0.974 | locus YGL078C, strain dbp3, active compounds read low 1.01 | locus YGL086W, strain mad1, active compounds read low 1.01 | locus YGL167C, strain pmr1, active compounds read low 0.982 | locus YGL173C, strain kem1, active compounds read low 0.98 | locus YGL227W, strain vid30, active compounds read low 0.985 | locus YGL240W, strain doc1, active compounds read low 0.971 | locus YGL248W, strain PDE1, active compounds read low 1 | locus YGL253W, strain hxk2, active compounds read low 0.981 | locus YGR078C, strain PAC10, active compounds read low 1 and 0.997 | locus YGR135W, strain pre9, active compounds read low 1.02 | locus YGR229C, strain SMI1, active compounds read low 1.01 and 1.03 | locus YGR252W, strain gcn5, active compounds read low 0.98 | locus YHR013C, strain ard1, active compounds read low 0.94 | locus YHR027C, strain rpn1, active compounds read low 0.978 | locus YHR030C, strain SLT2, active compounds read low 1.01 and 0.972 | locus YHR079C, strain IRE1 (second series), active compounds read low 1.02 | locus YHR079C, strain IRE1, active compounds read low 0.978 | locus YHR094C, strain hxt1, active compounds read low 1.02 | locus YHR129C, strain ARP1, active compounds read low 1 | locus YHR142W, strain chs7, active compounds read low 0.967 | locus YHR200W, strain rpn10, active compounds read low 1.02 | locus YIL066C, strain RNR3, active compounds read low 1.01 | locus YIL073C, strain SPO22, active compounds read low 1.06 | locus YIL125W, strain kgd1, active compounds read low 1.01 | locus YIR030C, strain dcg1, active compounds read low 1.02 | locus YJL092W, strain hpr5, active compounds read low 0.974 | locus YJL095W, strain BCK1 (second series), active compounds read low 0.982 | locus YJL095W, strain BCK1, active compounds read low 0.989 and 0.973 | locus YJL115W, strain asf1, active compounds read low 0.959 | locus YJL129C, strain trk1, active compounds read low 0.943 | locus YJL134W, strain LCB3, active compounds read low 1.01 | locus YJL154C, strain vps35, active compounds read low 0.971 | locus YJL164C, strain tpk1, active compounds read low 0.974 | locus YJL166W, strain qcr8, active compounds read low 0.974 | locus YJL168C, strain set2, active compounds read low 1.01 | locus YJL187C, strain SWE1 (second series), active compounds read low 1.01 | locus YJL187C, strain SWE1, active compounds read low 0.98 | locus YJR043C, strain POL32, active compounds read low 1.02 | locus YJR066W, strain TOR1, active compounds read low 0.95
